This note sets out measurements from PubChem BioAssay (EPA / NIEHS).

The structures appear in SMILES notation. Inconclusive results are not listed. Active and inactive are the calls of the source. How the source made its calls, unless noted: active means hit-call score of the fitted dose curve at least 0.9, where 1 is the maximum; inactive means score below 0.9.

Read-out in test [1]: Intercellular Adhesion Molecule 1 (ICAM1), ICAM1 (gene 3383)
Briefly: BSK_3C_ICAM1: BioMAP Diversity Plus: 3C Assay for Intercellular Adhesion Molecule 1 (ICAM1) Biomarker Activity (AID 2283003). Conditions: primary human endothelial cells (HUVEC); actives raise or lower the signal. In outline:
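Primary human umbilical vein endothelial cells in the BioMAP 3C system were exposed to chemicals for 24 h, then ICAM-1 was quantified by ELISA. Activity was fitted bidirectionally against the DMSO negative control baseline.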

Test [2] is described as follows: BSK_3C_Proliferation: Cell Proliferation Assessment in the BioMAP Diversity Plus: 3C Assay (AID 2283006).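 On AC50: potency may reflect either rise or fall in cell number versus DMSO.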 To be noted: primary human endothelial cells (HUVEC). In outline: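 Human umbilical vein endothelial cells were grown sub-confluent and exposed to chemical for 48 h, then fixed with 10% TCA and stained with 0.1% sulforhodamine B; absorbance at 560 nm gave relative cell number, fitted bidirectionally against DMSO baseline.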

Test [3] has as its target Peroxisome proliferator-activated receptor gamma (Homo sapiens) (UniProt P37231). Briefly: ATG_PPARg_TRANS: Attagene TRANS-FACTORIAL HepG2 Assay for human Peroxisome Proliferator-activated Receptor-gamma (PPARg) (AID 2283007; active means hit-call score of the fitted dose curve at least 0.9, where 1 is the maximum). In short, it runs like this: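 Read-out: reporter mRNA induction, detected by fluorescence after RT-PCR and capillary electrophoresis. Transiently transfected human HepG2 liver cells carrying a chimeric NR-Gal4 construct were dosed for 24 h; activity was fitted upward relative to DMSO.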

The target in test [4] is Nuclear receptor subfamily 1 group I member 2 (Homo sapiens) (UniProt O75469). In words: ATG_PXR_TRANS: Attagene TRANS-FACTORIAL HepG2 Assay for human Pregnane X Receptor (PXR) (AID 2283008; active means hit-call score of the fitted dose curve at least 0.9, where 1 is the maximum). In outline:
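HepG2 cells transiently transfected with GAL4-UAS reporter units and PXR-Gal4 chimera, exposed 24 h. Reporter mRNA quantified by RT-PCR, fluorescent labelling, HpaI digestion and capillary electrophoresis; gain of signal vs DMSO.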

In test [5] the target is Retinoic acid receptor RXR-alpha (Homo sapiens) (UniProt P19793). In words: ATG_RXRa_TRANS: Attagene TRANS-FACTORIAL HepG2 Assay for human Retinoid X Receptor alpha (RXRa) (AID 2283012; active means hit-call score of the fitted dose curve at least 0.9, where 1 is the maximum). In outline: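 HepG2 cells transiently transfected with multiplexed GAL4-UAS reporter units and chimeric NR-GAL4 fusions, dosed 24 h. Reporter mRNA measured by RT-PCR, FAM labelling, HpaI digestion and capillary electrophoresis; gain-of-signal fitted relative to DMSO baseline.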

Test [6] addresses human Retinoid X Receptor beta (RXRb), RXRB (gene 6257) (UniProt P28702). In words: ATG_RXRb_TRANS: Attagene TRANS-FACTORIAL HepG2 Assay for human Retinoid X Receptor beta (RXRb) (AID 2283013; active means hit-call score of the fitted dose curve at least 0.9, where 1 is the maximum). In outline:
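HepG2 cells transiently transfected with multiplexed reporter units driven by GAL4-UAS and exogenous chimeric NR-Gal4 proteins; treated 24 h. Reporter mRNA measured by RT-PCR, 6-FAM labelling and capillary electrophoresis; gain-of-signal fitted versus DMSO baseline.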

The target of test [7] is human Thyroid Receptor alpha (THRa1), THRA (gene 7067) (UniProt P10827). In words: ATG_THRa1_TRANS: Attagene TRANS-FACTORIAL HepG2 Assay for human Thyroid Receptor alpha (THRa1) (AID 2283014; active means hit-call score of the fitted dose curve at least 0.9, where 1 is the maximum). In outline: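 Transcripts from GAL4-UAS-driven reporters, measured after 24 h compound exposure by RT-PCR plus capillary electrophoresis of 6-FAM-labeled fragments, were fitted for gain of signal relative to DMSO. Cells: transiently transfected HepG2 expressing NR-Gal4 chimeras.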

Read-out in test [8]: E-selectin (Homo sapiens) (UniProt P16581)
In words: BSK_3C_Eselectin: BioMAP Diversity Plus: 3C Assay for Eselectin Biomarker Activity (AID 2283015).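 On outcome: cell surface E-selectin protein quantified by ELISA 24 h after dosing.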 To be noted: primary human endothelial cells (HUVEC); actives raise or lower the signal. In outline:
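E-selectin ELISA readout, fitted bidirectionally relative to DMSO, taken 24 h post-dosing in HUVEC cultures of the 3C system. Overt cytotoxicity tracked with sulforhodamine B staining of parallel wells.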

Read-out in test [9]: Interleukin-1 alpha (IL1a), IL1A (gene 3552)
In words: BSK_BE3C_IL1a: BioMAP Diversity Plus: BE3C Assay for Interleukin-1 alpha (IL1a) Biomarker Activity (AID 2283016). Conditions: primary human bronchial epithelial cells; actives raise or lower the signal. In outline: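 Human primary bronchial epithelial cells (BE3C system) were dosed with compound and IL-1a measured by ELISA 24 h later. Activity was fitted bidirectionally against DMSO baseline; cytotoxicity was tracked in parallel cultures by SRB total-protein staining.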

Read-out in test [10]: Monocyte Chemoattractant Protein-1 (MCP1), CCL2 (gene 6347)
Briefly: BSK_3C_MCP1: BioMAP Diversity Plus: 3C Assay for Monocyte Chemoattractant Protein-1 (MCP1) Biomarker Activity (AID 2283017). Conditions: primary human endothelial cells (HUVEC); actives raise or lower the signal. In short, it runs like this:
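MCP-1 was measured by ELISA 24 h after dosing in primary HUVEC 3C cultures and fitted in both directions relative to DMSO; cytotoxicity was checked by SRB total-protein staining in parallel wells.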

Read-out in test [11]: Monocyte Chemoattractant Protein-1 (MCP1), CCL2 (gene 6347)
Briefly: BSK_4H_MCP1: BioMAP Diversity Plus: 4H Assay for Monocyte Chemoattractant Protein-1 (MCP1) Biomarker Activity (AID 2283018). Conditions: primary human endothelial cells (HUVEC); actives raise or lower the signal. In outline:
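Human umbilical vein endothelial cells (4H system) dosed with chemical; MCP-1 measured by ELISA 24 h after dosing. Bidirectional curve fitting against DMSO negative control as baseline; parallel SRB total-protein staining tracks overt cytotoxicity.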

Read-out in test [12]: Human Leukocyte Antigen - DR isotype (HLADR), HLA-DRA (gene 3122)
Briefly: BSK_3C_HLADR: BioMAP Diversity Plus: 3C Assay for Human Leukocyte Antigen - DR isotype (HLADR) Biomarker Activity (AID 2283019).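 On outcome: ELISA of cell-surface HLA-DR on HUVEC 24 h after dosing.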 Conditions: primary human endothelial cells (HUVEC); actives raise or lower the signal. In short, it runs like this: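 Bidirectional fitting against DMSO was applied to the HLA-DR ELISA signal from human umbilical vein endothelial cells, 24 h post-dose. Cytotoxicity came from parallel SRB total-protein staining; 3C proliferation was counted by SRB at 48 h.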

Read-out in test [13]: Monokine induced gamma interferon (MIG), CXCL9 (gene 4283)
Briefly: BSK_3C_MIG: BioMAP Diversity Plus: 3C Assay for Monokine induced gamma interferon (MIG) Biomarker Activity (AID 2283021). To be noted: primary human endothelial cells (HUVEC); actives raise or lower the signal. In short, it runs like this: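 Primary human umbilical vein endothelial cells in the 3C system were exposed to chemical for 24 h, after which MIG was quantified by ELISA. Activity was fitted bidirectionally against DMSO as negative control and baseline.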

Test [14] concerns the target human Vitamin D Receptor (VDR), VDR (gene 7421) (UniProt P11473). Briefly: ATG_VDR_TRANS: Attagene TRANS-FACTORIAL HepG2 Assay for human Vitamin D Receptor (VDR) (AID 2283022; active means hit-call score of the fitted dose curve at least 0.9, where 1 is the maximum). In short, it runs like this:
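Transactivation by an exogenous VDR-Gal4 chimera in transiently transfected HepG2 cells was measured as reporter transcript level 24 hours after chemical treatment. RT-PCR products were analysed by capillary electrophoresis and fitted in the positive direction relative to DMSO.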

The target of test [15] is human RAR-related Orphan Receptor gamma (RORg), RORC (gene 6097) (UniProt P51449). Briefly: ATG_RORg_TRANS: Attagene TRANS-FACTORIAL HepG2 Assay for human RAR-related Orphan Receptor gamma (RORg) (AID 2283011; active means hit-call score of the fitted dose curve at least 0.9, where 1 is the maximum). In short, it runs like this: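 Reporter transcripts from a transfected RORg-GAL4 chimera in HepG2 cells were quantified 24 h after dosing by RT-PCR, 6-FAM labelling, HpaI digestion and capillary electrophoresis; increases over DMSO baseline were fitted.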

Read-out in test [16]: Interleukin-8 (IL8), CXCL8 (gene 3576)
In words: BSK_3C_IL8: BioMAP Diversity Plus: 3C Assay for Interleukin-8 (IL8) Biomarker Activity (AID 2283020). To be noted: primary human endothelial cells (HUVEC); actives raise or lower the signal. In short, it runs like this: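 Primary human umbilical vein endothelial cells (3C system) were exposed to test chemical for 24 h, then IL-8 was quantified by ELISA. Responses were fitted bidirectionally against DMSO vehicle as baseline.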

Test [17] concerns the target human RAR-related Orphan Receptor beta (RORb), RORB (gene 6096) (UniProt Q92753). In words: ATG_RORb_TRANS: Attagene TRANS-FACTORIAL HepG2 Assay for human RAR-related Orphan Receptor beta (RORb) (AID 2283010; active means hit-call score of the fitted dose curve at least 0.9, where 1 is the maximum). In outline: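 HepG2 cells were transiently transfected with multiplexed GAL4-UAS reporter units expressing chimeric nuclear receptor–GAL4 proteins, then dosed for 24 h. Reporter mRNA was quantified by RT-PCR with fluorescent labelling and capillary electrophoresis; gain of signal was fitted relative to DMSO.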

The target in test [18] is human Retinoic Acid Receptor beta (RARb), RARB (gene 5915) (UniProt P10826). Briefly: ATG_RARb_TRANS: Attagene TRANS-FACTORIAL HepG2 Assay for human Retinoic Acid Receptor beta (AID 2283004; active means hit-call score of the fitted dose curve at least 0.9, where 1 is the maximum). In outline: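 Induction of reporter mRNA from a chimeric RARb-Gal4 construct was measured by RT-PCR, FAM labelling, HpaI digestion and capillary electrophoresis. Measurements followed 24 h compound treatment of transiently transfected human HepG2 liver cells, with DMSO as baseline.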

The target in test [19] is Retinoic acid receptor alpha (Homo sapiens) (UniProt P10276). Briefly: ATG_RARa_TRANS: Attagene TRANS-FACTORIAL HepG2 Assay for human Retinoic Acid Receptor alpha (RARa) (AID 2283005; active means hit-call score of the fitted dose curve at least 0.9, where 1 is the maximum). In short, it runs like this: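 HepG2 transiently transfected with multiplex GAL4-UAS reporter units including a human RARa–GAL4 chimera; 24 h compound exposure. Reporter mRNA quantified by RT-PCR, 6-FAM labeling and capillary electrophoresis; gain of signal versus DMSO.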

Test [20] addresses human Retinoic Acid Receptor gamma (RARg), RARG (gene 5916) (UniProt P13631). In words: ATG_RARg_TRANS: Attagene TRANS-FACTORIAL HepG2 Assay for human Retinoic Acid Receptor gamma (RARg) (AID 2283009; active means hit-call score of the fitted dose curve at least 0.9, where 1 is the maximum). In short, it runs like this: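 HepG2 cells transiently transfected with multiplexed reporter units expressing chimeric RARg-GAL4 and GAL4-UAS-driven reporters; 24 h compound exposure. Reporter mRNA quantified by RT-PCR with fluorescent labelling and capillary electrophoresis; gain-of-signal fitted relative to DMSO baseline.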

Sequence of E-selectin (Homo sapiens) (P16581 whole entry, looked up): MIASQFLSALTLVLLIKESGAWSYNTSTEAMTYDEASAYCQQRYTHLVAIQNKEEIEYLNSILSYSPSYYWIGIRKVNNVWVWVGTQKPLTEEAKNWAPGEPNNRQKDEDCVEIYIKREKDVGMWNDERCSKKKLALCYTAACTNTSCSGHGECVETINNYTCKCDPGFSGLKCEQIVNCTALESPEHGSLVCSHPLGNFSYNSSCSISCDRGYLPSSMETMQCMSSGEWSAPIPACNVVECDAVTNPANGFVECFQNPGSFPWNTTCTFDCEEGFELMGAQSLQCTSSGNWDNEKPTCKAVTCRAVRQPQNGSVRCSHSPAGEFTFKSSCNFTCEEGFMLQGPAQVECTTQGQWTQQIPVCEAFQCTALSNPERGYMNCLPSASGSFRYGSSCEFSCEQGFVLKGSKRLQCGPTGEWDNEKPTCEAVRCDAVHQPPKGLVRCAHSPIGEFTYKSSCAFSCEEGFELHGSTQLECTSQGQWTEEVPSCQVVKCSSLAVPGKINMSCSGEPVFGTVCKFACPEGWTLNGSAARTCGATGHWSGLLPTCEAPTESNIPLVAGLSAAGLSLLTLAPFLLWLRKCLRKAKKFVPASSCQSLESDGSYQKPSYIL
Sequence of human Retinoic Acid Receptor gamma (RARg), RARG (gene 5916) (P13631 whole entry, looked up, the tested form may be a part): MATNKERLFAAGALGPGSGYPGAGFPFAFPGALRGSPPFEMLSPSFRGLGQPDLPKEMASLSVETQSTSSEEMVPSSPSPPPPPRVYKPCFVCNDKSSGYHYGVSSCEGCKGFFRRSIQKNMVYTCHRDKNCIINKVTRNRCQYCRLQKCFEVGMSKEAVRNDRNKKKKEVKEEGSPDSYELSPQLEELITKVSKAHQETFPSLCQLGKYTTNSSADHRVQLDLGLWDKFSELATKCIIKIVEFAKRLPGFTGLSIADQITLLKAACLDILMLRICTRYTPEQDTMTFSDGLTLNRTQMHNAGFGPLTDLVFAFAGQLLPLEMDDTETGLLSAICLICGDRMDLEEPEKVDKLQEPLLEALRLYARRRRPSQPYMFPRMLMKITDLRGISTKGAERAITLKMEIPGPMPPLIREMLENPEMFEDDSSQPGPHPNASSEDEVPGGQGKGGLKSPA
Sequence of Nuclear receptor subfamily 1 group I member 2 (Homo sapiens) (O75469 whole entry, looked up, the tested form may be a part): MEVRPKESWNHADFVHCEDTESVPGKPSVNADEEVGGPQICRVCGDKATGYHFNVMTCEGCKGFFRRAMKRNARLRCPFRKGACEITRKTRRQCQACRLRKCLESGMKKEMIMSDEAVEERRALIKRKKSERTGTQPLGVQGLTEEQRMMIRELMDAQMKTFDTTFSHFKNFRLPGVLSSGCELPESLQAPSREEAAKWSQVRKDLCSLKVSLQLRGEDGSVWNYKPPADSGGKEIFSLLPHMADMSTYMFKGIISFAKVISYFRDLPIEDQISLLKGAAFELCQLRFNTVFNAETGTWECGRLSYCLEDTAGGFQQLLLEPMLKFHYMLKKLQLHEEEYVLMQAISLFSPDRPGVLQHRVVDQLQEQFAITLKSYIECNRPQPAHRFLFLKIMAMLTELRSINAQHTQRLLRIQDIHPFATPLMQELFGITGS
Sequence of Retinoic acid receptor RXR-alpha (Homo sapiens) (P19793 whole entry, looked up, the tested form may be a part): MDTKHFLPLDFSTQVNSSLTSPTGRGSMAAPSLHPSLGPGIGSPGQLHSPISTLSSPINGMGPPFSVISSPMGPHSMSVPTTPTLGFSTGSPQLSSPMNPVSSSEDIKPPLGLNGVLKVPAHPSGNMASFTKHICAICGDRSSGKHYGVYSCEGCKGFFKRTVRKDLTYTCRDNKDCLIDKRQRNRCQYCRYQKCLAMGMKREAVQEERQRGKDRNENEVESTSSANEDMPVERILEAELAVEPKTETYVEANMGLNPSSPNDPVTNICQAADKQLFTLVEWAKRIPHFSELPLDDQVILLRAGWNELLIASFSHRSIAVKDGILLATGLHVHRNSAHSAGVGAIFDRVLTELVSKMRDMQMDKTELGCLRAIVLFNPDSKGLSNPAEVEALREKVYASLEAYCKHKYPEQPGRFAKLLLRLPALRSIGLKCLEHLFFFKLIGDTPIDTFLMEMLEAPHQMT
Sequence of human Thyroid Receptor alpha (THRa1), THRA (gene 7067) (P10827 whole entry, looked up, the tested form may be a part): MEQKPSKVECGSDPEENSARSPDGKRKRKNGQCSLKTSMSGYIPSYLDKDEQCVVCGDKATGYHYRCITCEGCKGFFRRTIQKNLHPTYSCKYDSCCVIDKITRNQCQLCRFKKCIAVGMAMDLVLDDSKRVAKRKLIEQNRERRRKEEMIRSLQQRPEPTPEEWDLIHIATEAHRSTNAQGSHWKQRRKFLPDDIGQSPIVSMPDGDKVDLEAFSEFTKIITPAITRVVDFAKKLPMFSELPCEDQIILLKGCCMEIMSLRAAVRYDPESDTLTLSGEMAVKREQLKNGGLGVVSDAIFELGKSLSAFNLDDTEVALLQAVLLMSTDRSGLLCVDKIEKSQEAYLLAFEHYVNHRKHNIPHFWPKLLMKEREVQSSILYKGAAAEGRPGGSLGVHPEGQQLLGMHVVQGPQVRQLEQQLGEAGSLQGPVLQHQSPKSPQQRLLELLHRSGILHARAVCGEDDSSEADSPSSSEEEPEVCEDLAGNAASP
Sequence of human Retinoid X Receptor beta (RXRb), RXRB (gene 6257) (P28702 whole entry, looked up, the tested form may be a part): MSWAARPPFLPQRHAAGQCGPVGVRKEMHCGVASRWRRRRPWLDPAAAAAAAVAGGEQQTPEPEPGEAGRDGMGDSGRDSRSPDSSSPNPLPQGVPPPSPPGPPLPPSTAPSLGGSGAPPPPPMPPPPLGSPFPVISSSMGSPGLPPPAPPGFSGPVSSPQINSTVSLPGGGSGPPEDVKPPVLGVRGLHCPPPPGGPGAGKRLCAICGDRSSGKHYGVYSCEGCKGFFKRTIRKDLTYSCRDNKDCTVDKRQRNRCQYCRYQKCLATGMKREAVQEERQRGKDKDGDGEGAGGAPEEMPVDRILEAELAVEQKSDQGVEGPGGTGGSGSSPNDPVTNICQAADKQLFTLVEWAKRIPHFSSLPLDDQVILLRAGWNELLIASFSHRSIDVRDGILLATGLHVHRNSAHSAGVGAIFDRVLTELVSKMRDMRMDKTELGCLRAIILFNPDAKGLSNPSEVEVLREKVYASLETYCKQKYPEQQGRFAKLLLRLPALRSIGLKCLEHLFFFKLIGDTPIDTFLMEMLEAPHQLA
Sequence of human Vitamin D Receptor (VDR), VDR (gene 7421) (P11473 whole entry, looked up, the tested form may be a part): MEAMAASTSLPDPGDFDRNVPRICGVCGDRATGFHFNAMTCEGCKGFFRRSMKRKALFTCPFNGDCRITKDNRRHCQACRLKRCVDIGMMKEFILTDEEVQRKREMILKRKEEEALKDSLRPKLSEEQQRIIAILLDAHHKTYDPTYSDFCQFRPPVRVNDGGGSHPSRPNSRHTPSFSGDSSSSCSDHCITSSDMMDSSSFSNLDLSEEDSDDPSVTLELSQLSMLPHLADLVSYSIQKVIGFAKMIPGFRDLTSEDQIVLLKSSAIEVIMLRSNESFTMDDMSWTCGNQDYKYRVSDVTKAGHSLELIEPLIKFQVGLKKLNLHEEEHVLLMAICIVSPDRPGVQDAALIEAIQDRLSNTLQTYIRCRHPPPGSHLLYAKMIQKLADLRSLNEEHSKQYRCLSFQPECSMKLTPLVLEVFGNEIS
Sequence of Peroxisome proliferator-activated receptor gamma (Homo sapiens) (P37231 whole entry, looked up, the tested form may be a part): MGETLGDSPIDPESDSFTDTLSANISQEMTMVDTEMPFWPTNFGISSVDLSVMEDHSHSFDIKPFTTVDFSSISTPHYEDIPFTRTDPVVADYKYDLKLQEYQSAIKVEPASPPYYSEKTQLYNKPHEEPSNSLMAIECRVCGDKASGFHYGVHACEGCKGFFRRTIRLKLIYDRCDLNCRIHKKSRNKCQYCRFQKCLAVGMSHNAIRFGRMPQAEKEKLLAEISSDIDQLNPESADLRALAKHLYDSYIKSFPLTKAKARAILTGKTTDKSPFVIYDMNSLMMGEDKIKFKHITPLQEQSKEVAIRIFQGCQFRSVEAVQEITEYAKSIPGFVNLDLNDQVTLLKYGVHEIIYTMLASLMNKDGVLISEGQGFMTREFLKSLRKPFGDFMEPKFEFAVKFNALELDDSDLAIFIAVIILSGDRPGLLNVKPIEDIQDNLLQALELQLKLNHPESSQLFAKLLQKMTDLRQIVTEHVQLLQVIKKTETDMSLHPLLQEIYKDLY
Sequence of human RAR-related Orphan Receptor beta (RORb), RORB (gene 6096) (Q92753 whole entry, looked up, the tested form may be a part): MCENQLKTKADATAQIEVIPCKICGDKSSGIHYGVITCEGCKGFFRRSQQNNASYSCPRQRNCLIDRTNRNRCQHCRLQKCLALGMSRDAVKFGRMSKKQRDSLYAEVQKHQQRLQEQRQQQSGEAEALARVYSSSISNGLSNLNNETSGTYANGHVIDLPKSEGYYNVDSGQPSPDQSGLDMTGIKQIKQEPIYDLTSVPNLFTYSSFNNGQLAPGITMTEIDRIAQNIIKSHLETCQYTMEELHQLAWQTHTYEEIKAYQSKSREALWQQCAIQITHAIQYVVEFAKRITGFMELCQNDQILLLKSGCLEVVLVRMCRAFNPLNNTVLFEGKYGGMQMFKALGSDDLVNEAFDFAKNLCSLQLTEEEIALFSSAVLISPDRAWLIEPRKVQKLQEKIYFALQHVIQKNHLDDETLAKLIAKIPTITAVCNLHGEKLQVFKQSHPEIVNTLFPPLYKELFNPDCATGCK
Sequence of human RAR-related Orphan Receptor gamma (RORg), RORC (gene 6097) (P51449 whole entry, looked up, the tested form may be a part): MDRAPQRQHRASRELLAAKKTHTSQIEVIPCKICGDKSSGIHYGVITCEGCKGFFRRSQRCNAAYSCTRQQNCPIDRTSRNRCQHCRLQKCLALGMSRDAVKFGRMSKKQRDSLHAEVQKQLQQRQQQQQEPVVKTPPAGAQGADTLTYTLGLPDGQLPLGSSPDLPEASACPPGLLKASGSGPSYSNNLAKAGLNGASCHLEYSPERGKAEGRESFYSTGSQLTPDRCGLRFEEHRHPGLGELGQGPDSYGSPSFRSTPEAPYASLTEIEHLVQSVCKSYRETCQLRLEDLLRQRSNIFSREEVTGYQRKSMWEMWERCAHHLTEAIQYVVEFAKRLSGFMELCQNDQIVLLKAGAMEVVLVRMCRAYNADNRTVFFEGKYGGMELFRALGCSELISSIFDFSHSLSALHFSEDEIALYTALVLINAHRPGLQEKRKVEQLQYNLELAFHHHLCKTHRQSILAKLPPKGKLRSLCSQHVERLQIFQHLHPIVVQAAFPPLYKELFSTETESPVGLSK

In the case of `O=[N+]([O-])c1ccc(Nc2ccccc2)cc1`, the result in test [1], in [2], in test [3], in test [5], in test [7] and in test [8] was inactive. The outcome in test [9], in [10], in test [12], in test [13] and in [14] was inactive. Moreover, the AC50 in [4] was 12.3 µM (active); in test [6] it was 12.1 µM (active); in test [11] it was 20 µM (active).

As for `CCOC(=O)C(SP(=S)(OC)OC)c1ccccc1` (stereo not drawn), the result in test [1], in test [15], in [8], in [9], in [16] and in test [13] was inactive. Moreover, the outcome in test [14] was inactive. Further, the AC50 in [2] was 14.9 µM (active); in test [3], 70.8 µM (active); in [4] it was 3.52 µM (active); in [6], 32.2 µM (active); in test [11], 3.97 µM (active); in [12] it was 31.8 µM (active).

For `OCCN(CCO)CCO`, the outcome in test [1], in [2], in [17], in test [5], in test [6] and in test [8] was inactive. Also, the result in [9], in test [11], in [12], in test [16] and in test [13] was inactive.

With `O=[N+]([O-])c1cccc2ccccc12`, the outcome in test [1], in test [2], in [3], in test [5], in test [7] and in test [8] was inactive. Also, the outcome in test [9], in test [10], in test [11], in [12] and in [13] was inactive. Also, the AC50 in test [4] is 30.4 µM (active); in [6], 100 µM (active).

Regarding `Cc1cc(-c2cc(C)c(N)c(C)c2)cc(C)c1N`, the compound was classed as inactive in [18], in test [19], in test [20], in [17], in [15] and in [5]. For the same compound, the result in [7] and in [14] was inactive. Further, the values for the AC50 in [3], in test [4] and in test [6] were 36.3 µM (active), 27 µM (active) and 25.4 µM (active), respectively.

Consider `CCOC(=O)CCN(SN(C)C(=O)Oc1cccc2c1OC(C)(C)C2)C(C)C`, for which the outcome in test [1], in test [5], in test [9] and in [13] was inactive. For the same compound, the AC50 is 23.3 µM (active) in [2]; 0.713 µM (active) in [3]; 14.5 µM (active) in [4]; 37.8 µM (active) in test [6]; 20 µM (active) in test [8]; 31.6 µM (active) in test [11]. For the same compound, the AC50 was 14.2 µM (active) in [12] and 3.97 µM (active) in test [16].

For `Clc1cccc(Cl)c1Cl`, the outcome in [1], in [2], in test [20], in test [6], in test [8] and in test [9] was inactive. Besides, the outcome in test [10], in [11], in test [12], in test [16] and in test [13] was inactive.

As to `CC(C)(c1ccc(O)c(-c2ccccc2)c1)c1ccc(O)c(-c2ccccc2)c1`, the result in test [18], in test [19], in [20], in test [5] and in test [7] was inactive. Further, the AC50 in test [3] is 1.61 µM (active); in [4], 1.45 µM (active).

`CN(C)C(=S)S`: the outcome in test [1], in test [2], in [4], in [5], in [7] and in test [8] was inactive. Besides, the outcome in test [11], in test [12] and in test [13] was inactive. For the same compound, the AC50 in test [6] was 27 µM (active); in [9] it was 29.6 µM (active).

One may read the AC50 as the midpoint of the concentration-response curve, whichever way the signal moves.
